# The full ranking holds about 33,000 sequences; the median of “E-score (-0.5 to 0.5)” is about -0.035, and the highest 2% start at about 0.34. Many of the other results were omitted from the sample, so the highest values are more common in it than they were.
# Biological target: T1, Mot3 (UniProt P54785)
# T1 sequence: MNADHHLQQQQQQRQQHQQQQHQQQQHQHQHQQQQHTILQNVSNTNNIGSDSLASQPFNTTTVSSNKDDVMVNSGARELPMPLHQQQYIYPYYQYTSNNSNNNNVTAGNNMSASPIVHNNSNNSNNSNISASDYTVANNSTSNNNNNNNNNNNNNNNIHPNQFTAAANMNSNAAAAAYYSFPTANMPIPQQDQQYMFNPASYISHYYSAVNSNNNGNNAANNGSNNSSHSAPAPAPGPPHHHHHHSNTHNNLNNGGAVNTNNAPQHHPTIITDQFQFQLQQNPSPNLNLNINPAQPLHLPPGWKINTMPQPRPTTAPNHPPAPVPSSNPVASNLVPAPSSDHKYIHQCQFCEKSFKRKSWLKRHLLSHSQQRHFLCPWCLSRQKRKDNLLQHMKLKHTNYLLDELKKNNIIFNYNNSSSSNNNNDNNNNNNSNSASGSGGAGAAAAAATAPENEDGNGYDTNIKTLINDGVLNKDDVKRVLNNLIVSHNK
# Experiment: PBM E-score (8-mer binding enrichment) (E-score (-0.5 to 0.5)); higher = stronger / more preferred TF binding
# Conditions: protein concentration: 200 nM; construct: GST-full length
# Procedure, shortened: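 GST-tagged yeast TFs (full-length or DNA-binding domain) were made by PURExpress in vitro transcription/translation and applied at about 100-200 nM to universal all-10-mer Agilent arrays. The arrays were made double-stranded by primer extension, on fresh or once-stripped slides. Bound protein was detected with fluorescent anti-GST, and scans were normalised with masliner. Each ungapped eight-base word, pooled with its reverse complement, received an E-score (modified Wilcoxon-Mann-Whitney statistic) from the Universal PBM Analysis Suite.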
row,Sequence,PBM E-score
1,CATTTCGG,-0.063
2,AGTTAACA,0.279
3,CTGGCCCC,-0.215
4,ACAACGTG,0.114
5,GCCAGCGC,-0.236
6,CGAAACTA,-0.136
7,CGCGGAAG,-0.172
8,AATAGGAT,-0.00596
9,CAGTGTAG,0.154
10,AACACACA,0.34
11,CTCCGAAC,-0.132
12,CGATAGCA,-0.159
13,TATCAATA,0.134
14,AAGACCGC,-0.139
15,ACTCGCCC,-0.179
16,GAATACTC,-0.0747
17,AACACGTA,0.32
18,GAACCATC,-0.0773
19,CGGTTTAC,0.134
20,ACTAGGCA,0.425
21,GTCGCAAA,0.0742
22,AAGACGGC,-0.265
23,AGGAACTG,0.413
24,AATTACCA,0.174
25,AGAGCCTG,0.341

row,Sequence,PBM E-score
1,GTTTTATA,0.101
2,ACAAAGGG,-0.0152
3,CTAAGGAA,0.366
4,CAGACATG,0.106
5,CCACACCC,-0.133
6,GCTTGTAA,0.318
7,CTTACATC,0.163
8,GACATGTC,0.191
9,TCATGTAA,0.414
10,TGAAGTCA,0.0305
11,ATCAGGTA,0.256
12,ACCTGAAG,-0.135
13,GAGGCATC,0.145
14,GAAGGCGA,-0.0248
15,GACATACA,0.218
16,AAGCAGAA,0.108
17,GACTCCAC,-0.34
18,ACACGCTG,0.256
19,CGTAGGAA,0.351
20,AATAAGGA,0.0872
21,GCAGGTAA,0.385
22,ACTTTCCC,0.0581
23,ATATGTAA,0.346
24,GGTACACA,0.271
25,GATGTAAC,0.175

row,Sequence,PBM E-score
1,AGGAAGCG,-0.0464
2,ACGAAACT,-0.0505
3,ATAGCGCC,0.228
4,ACGTAAAT,0.272
5,CAACTACC,-0.02
6,TAATGTAA,0.354
7,CGGCACCC,-0.126
8,GGGGTCTA,-0.0481
9,ATGGAGGA,0.0248
10,AGAATGGA,-0.0583
11,ACCAGTAG,-0.0459
12,GTCAGAGA,-0.242
13,ACCGAGAC,0.0166
14,TCAAGGCA,0.458
15,GTAGGAAC,0.457
16,CAGGTCGA,0.148
17,CACTTCTG,-0.0864
18,CCAAGAGA,-0.0138
19,CCGCAAGG,-0.128
20,AGACATGG,0.139
21,GAATTACC,0.0992
22,CCGCAAAC,-0.0792
23,AACATGGA,0.312
24,GGGGGGAA,-0.375
25,AAACATGG,0.222

row,Sequence,PBM E-score
1,AAGCAAGA,0.0175
2,CAGGTAAA,0.383
3,CCCAAGGA,-0.0628
4,ATGCTGCG,-0.101
5,TATGTAAA,0.434
6,CTGTAGAA,0.191
7,ATTCTGTC,-0.0735
8,AGTGTTTA,0.126
9,CTTACAGC,0.00061
10,AGTGAGCC,-0.0781
11,ACCTAGCA,0.0477
12,AGAAGGTG,-0.0242
13,ATGCTCTG,-0.203
14,AGAAGGAT,0.0925
15,CTCGGATC,-0.235
16,CTTCACGC,0.151
17,CGCGTGAA,0.172
18,CACTAGTG,-0.12
19,ATGGAACG,0.0262
20,CCTTTACA,0.392
21,TACATGCA,0.361
22,ATTAGGCA,0.472
23,AATACGCT,0.188
24,CTAAAGGA,0.148
25,ATAGGAAT,-0.00642

row,Sequence,PBM E-score
1,CACAGGCC,0.0987
2,TGTTAACA,0.361
3,GAGGCACC,0.463
4,CGCAAAAC,0.0841
5,AACGTGCC,0.397
6,ATGCACTC,-0.061
7,ACAGGCTG,0.0165
8,AGGAACAA,0.401
9,CTAGCACC,-0.0791
10,AGTTATAA,0.163
11,CGAGAACG,-0.206
12,CGGGGAAC,-0.0973
13,ACTGGCTG,-0.261
14,CGCAGGAG,-0.0652
15,ATGAATGG,-0.0783
16,CTGTTAAG,0.259
17,AGGCAACG,0.485
18,ACGCATCG,-0.0642
19,AGAGGAAA,0.0488
20,CAGAACCC,-0.0803
21,ACTTGCCC,0.0267
22,ACATGTCG,0.246
23,AAGTGCCT,0.48
24,ACAGGTTA,0.155
25,TCAAGGGA,-0.213

row,Sequence,PBM E-score
1,GCACAAGC,0.117
2,GACGCAAC,-0.0695
3,CCGTGTGA,0.277
4,CCCTGGTC,-0.315
5,AAGCGCAG,-0.124
6,AGTAGGCA,0.481
7,CGAGGCAA,0.318
8,AGCATCCT,-0.268
9,AGGCAAGG,0.483
10,ATATTGGA,0.0164
11,AACACGGC,0.257
12,CCCAGGAG,-0.207
13,CGCGTGCA,0.0183
14,GAGGCAGA,-0.164
15,AGCACGCG,0.17
16,TCAGGAAA,0.394
17,CCTTAAGG,0.345
18,CATACATG,0.291
19,TACCTAGA,0.252
20,AAACGCAC,0.0986
21,GTGAGAGA,0.0715
22,GAAGGCGC,0.362
23,ATACATGA,0.363
24,CGGAACCG,-0.249
25,CACGTTCG,0.00382

row,Sequence,PBM E-score
1,CCGGATGC,-0.24
2,TACACGAA,0.359
3,CATGTTGC,0.297
4,CAGGCATC,0.402
5,AGTGTCTA,0.0204
6,CGTACCTA,0.395
7,CCATCTCC,-0.26
8,AATTTACA,0.382
9,AGTACCTG,0.378
10,AAGGAACG,0.465
11,AACCAAAT,0.127
12,ACCGGCCG,-0.21
13,AAGCAACT,-0.0233
14,ACGTGTTA,0.351
15,CAAGGCTC,0.0281
16,GAAGGCTA,0.0397
17,GTGTAACA,0.343
18,GAGGAACC,0.255
19,ATCCTGCG,0.0225
20,ATCTTAGC,-0.0857
21,AGAGTGAT,0.105
22,AGTACATA,0.362

# Reference: the supplement of paper PMC3334620
